SENP8 block-1 – inhibitors of human SENP8 protease; 330,000 compounds, 1.2% hits; Q96LD8; purified SENP8, Z-RLRGG-aminoluciferin cleavage, luminescence; inhibition, % at 10 µM; in the data active = inhibition above about 50%
Target sequence (Q96LD8 whole entry, looked up): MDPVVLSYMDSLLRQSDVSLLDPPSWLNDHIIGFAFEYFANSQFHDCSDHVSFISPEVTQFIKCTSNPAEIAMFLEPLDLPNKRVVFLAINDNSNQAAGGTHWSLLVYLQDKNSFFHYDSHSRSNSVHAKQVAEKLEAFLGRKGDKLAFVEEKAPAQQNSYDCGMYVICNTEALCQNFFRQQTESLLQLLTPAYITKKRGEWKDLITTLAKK
SENP8 block-2 – blocks human SENP8 cleavage of Nedd8 substrate; recombinant SENP8, Nedd8 substrate fluorescence; inhibition, % at 20 µM; 360,000 compounds, 0.64% hits; AID 602440; in the data active = inhibition mostly above about 40%, no sharp cut-off; inactive = mostly below about 27%
SENP6 block – inhibitors of human SENP6 protease; Q9GZR1; Recombinant SENP6 catalytic domain, aminoluciferin luminescence; inhibition, % at 10 µM; 330,000 compounds, 1.8% hits; AID 2599;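 active = inhibition above about 50% at the single tested dose, limit read from the data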;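 also: plate controls were DMSO wells with enzyme for no effect and DMSO wells lacking enzyme for full effect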
SENP7 inh – SENP7 protease inhibition; recombinant SENP7, Z-RLRGG-aminoluciferin luminescence, 40 min; Q9BQF6; 330,000 compounds, 1.5% hits; AID 434973; inhibition, % at 5 µM;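 active = inhibition above about 50% at the single test dose, limit read from the data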;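 also: plate controls were DMSO with enzyme for no effect and no enzyme buffer wells for full effect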
Platelet DG rel – platelet dense granule release activity. human platelet-rich plasma, SFLLRN dense granule ATP release, luminescence. inhibition, %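 (compounds screened at 7.5 µM in platelet-rich plasma)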. 300,000 compounds, 0.22% hits;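 active = mean replicate score, as percent of positive control, at or above 50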
SENP8 confirm – human SENP8 inhibition, confirmed | shares compounds with SENP7 inh | Recombinant SENP8, Z-RLRGG-aminoluciferin luminescence, 60 min | inhibition, % at 12.5 µM | 6,200 compounds, 40% hits | AID 488912;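 active = mean inhibition across replicates above about 50%, limit read from the data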
SENP6 confirm – human SENP6 inhibition, confirmed | recombinant SENP6, Z-RLRGG-aminoluciferin luminescence | shares compounds with SENP7 inh | AID 488915 | 6,200 compounds, 58% hits | inhibition, % at 12.5 µM
SENP7 confirm – human SENP7 inhibition, confirmed; recombinant SENP7, Z-RLRGG-aminoluciferin luminescence, 40 min; 6,200 compounds, 69% hits; inhibition, % at 12.5 µM; shares compounds with SENP7 inh
Casp3 select – selectivity test for SENP inhibitors: human caspase-3 inhibition; shares compounds with SENP7 inh; purified caspase-3, Z-DEVD-aminoluciferin luminescence, 60 min; inhibition, % at 12.5 µM; 6,200 compounds, 60% hits;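 active = mean inhibition above about 50%, limit read from the data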;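 also: plate controls were enzyme with DMSO for no effect and wells without caspase-3 for full effect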
Target sequence (P42574 28-227 limits assumed): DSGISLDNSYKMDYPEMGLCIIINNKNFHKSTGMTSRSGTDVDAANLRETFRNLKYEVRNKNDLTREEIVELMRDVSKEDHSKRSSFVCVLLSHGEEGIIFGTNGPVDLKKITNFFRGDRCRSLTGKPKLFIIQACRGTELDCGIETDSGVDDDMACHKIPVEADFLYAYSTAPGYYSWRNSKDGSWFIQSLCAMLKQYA
Luc interf – luminescence interference (SENP counter-screen) | shares compounds with SENP7 inh | Pre-incubated SENP8/Z-RLRGG-aminoluciferin, luciferase luminescence interference | inhibition, % at 12.5 µM | 6,200 compounds, 39% hits | AID 488919;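 active = mean inhibition above about 50% when retested at one dose, limit read from the data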;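 also: plate controls were DMSO wells with completed reaction for no effect and substrate without enzyme for full effect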
Active calls of the source: *. Rows were chosen to be rich in hits. Some 2.4% of all compounds tested hit in one or more screens of this group.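 The calls were made as follows, unless noted: active = mean inhibition above about 50% in the one-dose retest (limit read from the data); inactive = the rest.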

What do the screens show for `c1ccc2c(c1)[IH]c1ccccc1-2`?
SENP8 block-2: 8

Results for CC(C)C[C@H]1COc2cc(N3CCN(C)CC3)ccc2S(=O)(=O)N1 ?
SENP8 block-2: 14

What do the screens show for `O=C(OC1CC2CCC(N2)C1C(=O)O)c1ccccc1` (stereo not given)?
SENP8 block-1: 5; SENP8 block-2: -3; SENP6 block: 1; SENP7 inh: 5

What do the screens show for `Cc1nc(Cl)sc1C(=O)Nc1ccc2ccccc2c1`?
SENP8 block-1: 20; SENP8 block-2: 9; SENP6 block: 55*; SENP7 inh: 29; Platelet DG rel: -1; SENP8 confirm: 36; SENP6 confirm: 32; SENP7 confirm: 75*; Casp3 select: 34; Luc interf: 32

What do the screens show for `CC(C)[C@H]1C(=O)N2CCC[C@H]2[C@]2(O)O[C@](NC(=O)[C@@H]3C=C4c5cccc6[nH]cc(c56)C[C@H]4N(C)C3)(C(C)C)C(=O)N12`?
SENP8 block-1: 43; SENP8 block-2: -379; SENP6 block: 52*; SENP7 inh: 40; SENP8 confirm: -11; SENP6 confirm: 4; SENP7 confirm: -7; Casp3 select: -2; Luc interf: -8

Results for CN1/C(=C\C=C\C2=[N+](C)c3ccc4ccccc4c3C2(C)C)C(C)(C)c2ccccc21 ?
SENP8 block-1: 35; SENP6 block: 59*; SENP7 inh: 24

How did COc1ccc(-c2cc(=Nc3ccccc3)c3cc(C)ccc3o2)cc1 do in these assays?
SENP8 block-1: 22; SENP8 block-2: -340; SENP6 block: 69*; SENP7 inh: 68*; Platelet DG rel: 2; SENP8 confirm: 12; SENP6 confirm: 7; SENP7 confirm: 0; Casp3 select: 7; Luc interf: 13

Results for c1ccc2c(NC3=NCCS3)cccc2c1 ?
SENP8 block-1: 88*; SENP8 block-2: 8; SENP6 block: 76*; SENP7 inh: 61*; Platelet DG rel: -19; SENP8 confirm: 2; SENP6 confirm: -2; SENP7 confirm: -3; Casp3 select: -2; Luc interf: -5

What do the screens show for `COc1ccccc1N=Cc1c(O)n(C)c(=O)n(C)c1=O`?
SENP8 block-1: 11; SENP8 block-2: -320; SENP6 block: 63*; SENP7 inh: 56*; Platelet DG rel: 10; SENP8 confirm: 11; SENP6 confirm: 28; SENP7 confirm: 73*; Casp3 select: 46; Luc interf: 59*

Results for Cc1ccc2n1Cc1cnnn1-c1ccccc1-2 ?
SENP8 block-2: -380

How did CCCNC(=O)c1c(N)n(Cc2ccco2)c2nc3ccccc3nc12 do in these assays?
SENP8 block-1: 14; SENP6 block: 21; SENP7 inh: 15; Platelet DG rel: -5

What do the screens show for `COc1ccc(C(=O)N2CCC3(CC2)OCCO3)cc1`?
SENP8 block-1: 6; SENP8 block-2: 13; SENP6 block: -8; SENP7 inh: -6; Platelet DG rel: -2

How did Nc1c(C(=O)NCc2ccco2)c2nc3ccccc3nc2n1Cc1ccc(F)cc1 do in these assays?
SENP8 block-1: 75*; SENP8 block-2: -484; SENP6 block: 89*; SENP7 inh: 54*; Platelet DG rel: -5; SENP8 confirm: 1; SENP6 confirm: -4; SENP7 confirm: -5; Casp3 select: -3; Luc interf: -13

What do the screens show for `COCCO[C@H]1CC[C@@]2(C)C(=CCC3C2CC[C@@]2(C)C3CC[C@]2(C)O)C1` (stereo not given in full)?
SENP8 block-1: -9; SENP8 block-2: 10; SENP6 block: 5; SENP7 inh: 7

Results for CCN(CC)C(=O)c1ccc(NC(=O)c2cccc(F)c2)cc1 ?
SENP8 block-1: 35; SENP8 block-2: 12; SENP6 block: 62*; SENP7 inh: 65*; Platelet DG rel: 8; SENP8 confirm: 57*; SENP6 confirm: 54*; SENP7 confirm: 83*; Casp3 select: 82*; Luc interf: 53*

Results for COC(=O)C1=C(c2ccc(F)cc2F)C[C@@H]2CC[C@H]1N2C(=O)NC1Cc2ccccc2C1 ?
SENP8 block-1: -4; SENP8 block-2: 15; SENP6 block: -19; SENP7 inh: 1

Results for O=c1c2ccccc2[se]n1-c1ccccc1 ?
SENP8 block-1: 61*; SENP8 block-2: -11; SENP6 block: 72*; SENP7 inh: 58*; Platelet DG rel: -4

What do the screens show for `COc1ccc2c(c1)c(C(=O)O)c(C)n2CC(C)C`?
SENP8 block-1: 1; SENP8 block-2: 6; SENP6 block: 1; SENP7 inh: -2; Platelet DG rel: 13

What do the screens show for `CCCNC(=O)c1c(N)n(CC2CCCO2)c2nc3ccccc3nc12` (stereo not given)?
SENP8 block-1: 94*; SENP8 block-2: -297; SENP6 block: 94*; SENP7 inh: 79*; Platelet DG rel: 1; SENP8 confirm: 9; SENP6 confirm: 56*; SENP7 confirm: 34; Casp3 select: -2; Luc interf: -2

How did COc1ccccc1NP1(=O)OCC(C)([N+](=O)[O-])CO1 (stereo not given) do in these assays?
SENP8 block-2: 11

Screens deposited in PubChem BioAssay by several laboratories.
